The list is not random: actives were taken first. Their share in the collection is about 2.7%.
RXFP1 agonist: agonists of human relaxin receptor RXFP1 | Q9HBX9 | HEK293T-RXFP1 cAMP TR-FRET, 30 min; response scale: percent of porcine relaxin response, buffer zero | Potency, µM (top dose mostly 57.5 µM), inactives show at the top dose activation, most hits filed as activators | 370,000 compounds, 0.3% hits | AID 2676; active means well fitted activation curve with a large enough effect; inconclusive means small, poorly fitted or top-dose-only effect; further: potency means the concentration at half of the fitted maximal effect; on the % scale 0 is the no-effect control and ±100 the full control effect; nearly all actives have a fitted effect of over 60% in size
Target sequence (Q9HBX9 whole entry, looked up): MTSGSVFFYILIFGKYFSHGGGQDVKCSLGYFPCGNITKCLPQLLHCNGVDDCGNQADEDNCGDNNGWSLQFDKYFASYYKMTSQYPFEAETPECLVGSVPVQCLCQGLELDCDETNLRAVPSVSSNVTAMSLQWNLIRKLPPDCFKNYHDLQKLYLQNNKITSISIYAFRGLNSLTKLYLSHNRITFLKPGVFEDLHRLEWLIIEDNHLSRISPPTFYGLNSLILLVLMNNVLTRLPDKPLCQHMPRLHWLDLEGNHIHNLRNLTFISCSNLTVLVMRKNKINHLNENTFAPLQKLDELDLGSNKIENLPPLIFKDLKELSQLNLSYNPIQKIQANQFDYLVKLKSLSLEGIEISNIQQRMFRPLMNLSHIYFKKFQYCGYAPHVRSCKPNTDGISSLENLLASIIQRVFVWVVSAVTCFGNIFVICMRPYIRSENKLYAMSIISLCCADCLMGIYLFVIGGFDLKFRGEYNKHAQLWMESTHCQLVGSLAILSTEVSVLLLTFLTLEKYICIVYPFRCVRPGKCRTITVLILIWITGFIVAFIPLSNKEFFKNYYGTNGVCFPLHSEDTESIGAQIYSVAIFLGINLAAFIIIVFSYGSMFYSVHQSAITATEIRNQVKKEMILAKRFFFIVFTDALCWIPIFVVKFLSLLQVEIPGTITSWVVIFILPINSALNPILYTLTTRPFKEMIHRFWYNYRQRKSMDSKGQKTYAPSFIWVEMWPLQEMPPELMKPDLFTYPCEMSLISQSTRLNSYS
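Agonist response is measured as cAMP accumulation in an RXFP1-transfected HEK293T line under PDE4 inhibition. Values are scaled between buffer-only and 29 nM porcine relaxin, and EC50s come from standard Hill equation fits.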
ClpP mod: qHTS Assay for Activators of ClpP; ATP-dependent Clp protease proteolytic subunit (Bacillus subtilis (strain 168)), P80244; purified B. subtilis ClpP, FRET peptide cleavage, 20 min; Potency, µM (top dose mostly 57.5 µM), inactives show top-dose activity change, negative = active; 340,000 compounds, 1.9% hits; AID 651965, 2013; active means well fitted falling curve with a large enough effect; inconclusive means small, poorly fitted or top-dose-only effect; inactive means no such curve, though single readings can be large or run the other way; further: potency means the concentration at half of the fitted maximal effect; the source files actives as falling curves though it sought activators and does not explain the sign; nearly all actives have a fitted effect of over 65% in size
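ClpP 10 microg/mL final, pH 8 Tris/KCl buffer with BSA, glycerol, Tween-20; compound pinned in; FRET-FV substrate; RT 20 min; Ex320/Em430; ΔFRET vs ADEP 5.8 microM, DMSO, no enzyme.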
RXFP1 antagonist: antagonists of human relaxin receptor RXFP1; HEK293-RXFP1, relaxin-stimulated cAMP HTRF, 30 min; stronger effect = lower value; Q9HBX9; activity change, negative = inhibition, % at 57.5 µM; 350,000 compounds, 0.59% hits;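 active means activity change of -60% or lower, but not beyond a set lower limit; inconclusive means change between -60% and -40%, or beyond the set limit; inactive means change above -40%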; further: on the % scale 0 is the no-effect control and ±100 the full control effect
gsp antag: gsp mutant antagonism. gsp-mutant cells, cAMP HTRF, 30 min. Potency, µM (top dose mostly 76.9 µM), for inactives: top-dose activity change, negative = inhibition, most hits filed as inhibitors. 340,000 compounds, 0.4% hits. AID 624288; calls by dose curve; cell line not stated here;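 further: intracellular cAMP measured with PDE inhibitor Ro 20-1724 present during compound exposure; potency means the concentration at half of the fitted maximal effect; on the % scale 0 is the no-effect control and ±100 the full control effect; nearly all actives have a fitted effect of over 65% in size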
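Measurement of cellular cAMP by homogeneous time-resolved fluorescence following a 30 min compound exposure at 37C. The PDE inhibitor […] was present throughout; the assay buffer was DPBS with 0.05% BSA and 0.005% Tween 20.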
pAkt inh: blocks phosphorylation of Akt; Neuro2A IGF-stimulated pAkt S473 HTRF, 20 min; stronger effect = lower value; AID 651550; activity change, % for hits at 50 µM; 360,000 compounds, 0.32% hits; in the data active means activity change below about -80%; inconclusive means mostly about -51% to -80%; further: on the % scale 0 is the no-effect control and ±100 the full control effect
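Single-point screen (50 µM final compound) in Neuro2A cells stimulated 20 min with 6 nM IGF at 37 deg C. After lysis, Ser473-phosphorylated Akt read by HTRF (ex 330 nm, em 615/665 nm) as the 665/615 ratio.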
gsp agonist: gsp mutant agonism; gsp mutant cells, cAMP HTRF, 30 min; Potency, µM (titrated, usually from 76.9 µM), without a hit: at the top dose activation (cAMP increase), most hits filed as activators; 340,000 compounds, 0.13% hits; AID 624287; active means well fitted activation curve with a large enough effect; inconclusive means small, poorly fitted or top-dose-only effect, or another doubt; inactive means no such curve, though single readings can be large or run the other way; cell line not stated here;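 further: phosphodiesterase inhibitor Ro 20-1724 added with compounds to block cAMP breakdown; potency means the concentration at half of the fitted maximal effect; nearly all actives have a fitted effect of over 60% in size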
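Cells in DMEM/10% FBS with G418 were pretreated with compounds in DMSO plus […] (300 uM stock) for 30 min at 37C. cAMP was measured by HTRF (cAMP-d2 plus anti-cAMP antibody-K) after 30 min at room temperature.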
The depositor's hits bear a star; [ ] = another dose, or the depositor's remark.

Screening CCCC(=O)Nc1cccc(NC(=O)c2ccc3c(c2)OCO3)c1 returned RXFP1 agonist -1.9%, ClpP mod -0.1%, RXFP1 antagonist -12.8, gsp antag -19.8%, pAkt inh -114.8%* and gsp agonist 18.7%.
Screening O=C(Nc1nc2c(ccc3ccccc32)s1)c1ccco1 returned RXFP1 agonist 6.3%, ClpP mod -25.5%, RXFP1 antagonist -0.7, gsp antag -32.5%, pAkt inh inactive and gsp agonist 7.8%.
`COC(=O)c1[nH]c2ccc(Cl)cc2c1NC(=O)Oc1ccccc1` gave RXFP1 agonist -0.7%, ClpP mod 10µM*, RXFP1 antagonist -3.0, gsp antag inconclusive, pAkt inh inactive and gsp agonist 0.3%.
Screening COCCn1cc(C(=O)NCc2ccco2)c2c3ccccc3n(C)c2c1=O returned RXFP1 agonist 3.5%, RXFP1 antagonist -22.6, gsp antag -9.8%, pAkt inh inactive and gsp agonist -0.3%.
Screening O=C(NN=Cc1ccc(O)cc1)C(=O)NN=Cc1ccc(O)cc1 returned RXFP1 antagonist -1.9, gsp antag 4.1%, pAkt inh inactive and gsp agonist -31.0%.
Screening COc1ccccc1Cc1nc2ccccc2nc1SCC(=O)Nc1cccc(Cl)c1C returned RXFP1 agonist 7.1%, ClpP mod -0.4% and RXFP1 antagonist 11.7.
O=C1Cc2cccc3cccc1c23 was read as RXFP1 agonist 1.4%, ClpP mod 22.4µM*, RXFP1 antagonist -19.0, gsp antag -4.2%, pAkt inh inactive and gsp agonist -18.5%.
Screening COc1ccc(CCn2c(N)c(S(=O)(=O)c3cccs3)c3nc4ccccc4nc32)cc1OC returned RXFP1 agonist 4.9%, ClpP mod -16.2%, RXFP1 antagonist -0.7, gsp antag -12.7%, pAkt inh inactive and gsp agonist 26.3%.
Screening Cc1oc2c(c1C(=O)NCc1ccccc1F)C1=NCCN1C=N2 returned RXFP1 agonist 4.2%, ClpP mod -4.7% and RXFP1 antagonist -11.3.
N#Cc1c(C(F)(F)F)cc(-c2ccco2)nc1SCc1ccncc1 was read as RXFP1 agonist 1.7%, ClpP mod 25.1µM*, RXFP1 antagonist -12.1, gsp antag inconclusive, pAkt inh inactive and gsp agonist 11.1%.
Screening Clc1ccc(Cn2c(/C=C/c3ccco3)nc3ccccc32)cc1 returned RXFP1 agonist -0.3%, ClpP mod 35.5µM*, RXFP1 antagonist -31.0, gsp antag -7.4%, pAkt inh inactive and gsp agonist 0.7%.
For CC(=O)N1CCc2cc(Br)cc(S(=O)(=O)NCCc3ccc(Cl)cc3)c21 the results were RXFP1 agonist 1.8%, ClpP mod -13.0% and RXFP1 antagonist -7.6.
Screening O=C(CCS(=O)(=O)c1ccccc1)N(CCCN1CCOCC1)c1nc2c(F)cccc2s1 returned RXFP1 agonist 0.8%, ClpP mod -1.4%, RXFP1 antagonist -74.5*, gsp antag 1.2%, pAkt inh inactive and gsp agonist -5.0%.
Screening O=C1CCCC2=C1C(c1ccco1)Nc1ccc3ccccc3c12 (stereo not given) returned RXFP1 agonist 0.5%, ClpP mod 35.5µM*, gsp antag -36.0%, pAkt inh inactive and gsp agonist -10.8%.
COc1cc(C2C(C#N)=C(N)N(Nc3ccccc3)C3=C2C(=O)CC(C)(C)C3)ccc1OCc1cccc(F)c1 (stereo not given) was read as RXFP1 agonist 0.4%, ClpP mod -7.6%, RXFP1 antagonist -26.2, gsp antag -16.3%, pAkt inh -91.9%* and gsp agonist -12.4%.
CCOc1ccccc1-c1nc(-c2ccc(C)nc2OC)no1 was read as RXFP1 agonist 2.2%, ClpP mod 28.2µM*, RXFP1 antagonist 1.3, gsp antag 0.8%, pAkt inh inactive and gsp agonist 17.7%.
For CCOC(=O)COc1ccc2c(c1)C(=O)CC(C)(c1cccnc1)O2 (stereo not given) the results were RXFP1 agonist 0.0%, ClpP mod 28.2µM*, RXFP1 antagonist -7.9, gsp antag inconclusive, pAkt inh inactive and gsp agonist 5.9%.
`CCOc1ccc(-c2nn(-c3ccccc3)cc2C2NC(=O)NC(C)=C2C(=O)OC(C)C)cc1C` (stereo not given) gave RXFP1 agonist 3.6% and ClpP mod -1.2%.
O=C1N/C(=N/NC(=O)c2cccc3ccccc23)S/C1=C\c1ccccc1OCc1ccccc1 was read as RXFP1 agonist 3.3%, ClpP mod 0.8%, RXFP1 antagonist inconclusive, gsp antag 28.2µM*, pAkt inh inactive and gsp agonist inconclusive.
Screening O=C(Nc1ccccc1)N1CCN(c2nc(-c3ccccc3)ns2)CC1 returned RXFP1 agonist 1.4%, ClpP mod 0.1%, RXFP1 antagonist -17.7, gsp antag 35.5µM*, pAkt inh inactive and gsp agonist 8.9%[15.4 µM].
CCCCn1cc(S(=O)(=O)c2ccc(CC)cc2)c(=O)c2cc(F)c(N3CCCC(C)C3)cc21 (stereo not given) was read as RXFP1 agonist 0.3%, ClpP mod 15.8µM* and RXFP1 antagonist -2.6.
For CC(=O)N(CC(=O)N(C)C)c1ccccc1 the results were RXFP1 antagonist 12.9.
`CCCOC(=O)c1ccc(Nc2c(C(=O)OCC)cnc3c(C)cc(Cl)cc23)cc1` gave RXFP1 agonist -0.1%, ClpP mod -3.4% and RXFP1 antagonist -9.6.
`CCOc1cnc(-c2ccc(Cl)cc2)o1` gave RXFP1 agonist 3.0%, ClpP mod inconclusive, RXFP1 antagonist -7.3, gsp antag 2.1%, pAkt inh inactive and gsp agonist 8.8%.
Screening CCOC(=O)Nc1ccc2c(c1)N(C(=O)CCN1CCN(C)CC1)c1ccccc1S2 returned RXFP1 agonist -1.7%, ClpP mod -1.0%, RXFP1 antagonist -5.8, gsp antag 1.7%, pAkt inh inactive and gsp agonist -0.3%.
Screening CNC(=O)/C(C#N)=C/c1c(N2CC(C)OC(C)C2)nc2ccccn2c1=O (stereo not given) returned RXFP1 agonist 0.5%, ClpP mod 28.2µM*, RXFP1 antagonist 5.0, gsp antag 0.8%, pAkt inh inactive and gsp agonist inconclusive.
O=C1C(c2ccc(C(F)(F)F)cc2)=C(Nc2ccc(Cl)cc2)c2ccccc21 was read as RXFP1 agonist -0.8%, ClpP mod 2.8% and RXFP1 antagonist -19.7.
For COc1ccc(-c2ccc(CCC(=O)O)n2CC(C)C)cc1 the results were RXFP1 agonist -0.5%, ClpP mod 31.6µM*, RXFP1 antagonist -1.2, gsp antag 8.0%, pAkt inh inactive and gsp agonist 1.5%.
